# The whole screen tested about 400,000 compounds, of which about 3,700 (0.93%) were called active. Another 3% or so got no clear call; they are omitted. The full list was thinned out, with actives kept by preference. A structure can be active in one record and inactive in another. Values without a mark were called inactive. Calls follow the shape of the dose curve; as a rule, active = well fitted inhibition curve with a large enough effect; inconclusive = small, poorly fitted or top-dose-only effect, or another doubt; inactive = no such curve, though single readings can be large or run the other way.
# Target: Vitamin D3 receptor (Homo sapiens) (UniProt P11473)
# Test: Inhibitors of the vitamin D receptor (VDR): qHTS
# Conditions: VDR-SRC2-3 peptide fluorescence polarization, 2 h; max response, negative = inhibition: active compounds read low
# Outline: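 Measured by FP: displacement of SRC2-3 coactivator peptide from VDR by library compounds, following a two-hour ambient incubation.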
# % is scaled to controls: 0 for no effect and ±100 for the full control effect; potency is read from the fitted curve at half-maximal effect.
# Chain of Vitamin D3 receptor (Homo sapiens) (P11473 whole entry, looked up): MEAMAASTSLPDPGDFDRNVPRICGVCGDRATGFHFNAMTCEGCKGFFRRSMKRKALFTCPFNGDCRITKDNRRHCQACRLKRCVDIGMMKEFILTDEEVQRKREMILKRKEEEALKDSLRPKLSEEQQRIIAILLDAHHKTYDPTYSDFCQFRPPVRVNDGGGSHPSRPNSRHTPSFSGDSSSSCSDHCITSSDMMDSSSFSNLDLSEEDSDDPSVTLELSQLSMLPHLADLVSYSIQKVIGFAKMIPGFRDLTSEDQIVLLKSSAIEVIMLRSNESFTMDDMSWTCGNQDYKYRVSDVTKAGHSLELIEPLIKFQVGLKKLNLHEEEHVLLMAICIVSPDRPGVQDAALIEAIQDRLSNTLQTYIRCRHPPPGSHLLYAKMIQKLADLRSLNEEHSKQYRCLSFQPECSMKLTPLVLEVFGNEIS
Structure (SMILES),"max response, negative = inhibition [%]",Potency
O=C(Nc1ccc(Oc2ccccc2)cc1)C1CCN(S(=O)(=O)c2ccc(Cl)cc2)CC1,-4.34,
NC(=O)CSc1oc(-c2cccs2)nc1S(=O)(=O)c1ccccc1,2.03,
COc1ccc(CCN2C(=O)c3oc4cc(C)cc(C)c4c(=O)c3C2c2ccccc2F)cc1OC (stereo not given),4.42,
Cc1[nH]c(=O)c(C(=O)/C=C/c2ccccc2)c2c1CCCC2,-23.7,
COCCn1c(CCC(=O)Nc2cc(C)ccc2C)nc2cccnc21,7.95,
Cc1ccc(NC(=O)CSc2nc3c([nH]c4ccccc43)c(=O)n2-c2ccccc2)c(C)c1,3.26,
N#Cc1ccccc1-n1c(N)c(C(=O)N2CCCC2)sc1=S,,50.1 µM (active)
O=C(/C(=C/c1cccc(Cl)c1)c1nc2ccccc2[nH]1)c1ccccc1,,79.4 µM (active)
Cc1nc([N+](=O)[O-])nn1C12CC3CC(CC(Br)(C3)C1)C2,,20 µM (active)
Cc1ccc(C)c(NC(=O)CSC2=Nc3ccccc3N=C(c3ccc(F)cc3)C2)c1,4.3,
CCOC(=O)c1cc2c(=O)n3ccccc3nc2n(CC2CCCO2)c1=NC(=O)c1ccc(C(C)(C)C)cc1 (stereo not given),-4.97,
CC(=NNC(=O)c1ccc2nc[nH]c2c1)c1ccc(Br)cc1,-21.3,
Nc1scc[n+]1Cc1cccc2cccnc12,4.69,
CCOC(=O)N1CCc2c(sc(NCc3cccc(F)c3)c2C(=O)Nc2ccccc2OCC)C1,-13.2,
N#CC1=C(N)Oc2[nH]c(=S)[nH]c(=O)c2C12C(=O)Nc1ccccc12 (stereo not given),,44.7 µM (active)
COc1ccc(CNC(=O)C2CCN(C(=O)c3ccco3)CC2)cc1,3.03,
CN(C)c1ccc(/C=N/NC(=O)C(O)c2ccc(Br)cc2)cc1 (stereo not given),5.61,
COc1ccccc1OCC(=O)Nc1nnc2n1CCS2,-3.73,
COc1ccc2c(c1)c(N1CCCC1=O)c(C(=O)Nc1ccccc1C(F)(F)F)n2C,13.2,
CCOC(=O)c1c(S(=O)(=O)N2CCCC(C(=O)NCc3cccc(C)c3)C2)c(C)n(C)c1C (stereo not given),14.2,
Nc1ccc2c(c1)C(=Cc1cccnc1)c1ccccc1-2,-7.1,
CCOc1ccc(N(CC(=O)OC)S(=O)(=O)c2c(C)noc2C)cc1,,89.1 µM (active)
O=C(Nc1cc(C(=O)Nc2ccc(S(=O)(=O)O)cc2)cc(C(=O)Nc2ccc(S(=O)(=O)O)cc2)c1)Nc1cc(C(=O)Nc2ccc(S(=O)(=O)O)cc2)cc(C(=O)Nc2ccc(S(=O)(=O)O)cc2)c1,4.66,

Structure (SMILES),"max response, negative = inhibition [%]",Potency
COc1cc(/C=N/O)cc(Br)c1OCc1cccc(Cl)c1,4.44,
O=C(COC(=O)/C=C/c1cn(-c2ccccc2)nc1-c1cccnc1)Nc1ccc(Cl)cc1Cl,-8.09,
O=C(NCCc1ccc(Cl)cc1)c1ccc2c(c1)N(Cc1ccc(F)cc1)C(=O)CS2,-1.91,
CC1CN(Cc2ccco2)C(=S)N(c2ccccc2)C1=O (stereo not given),8.1,
CCOC(=O)c1nnn(CC(=O)NC(=O)Nc2ccccc2F)c1C(=O)OCC,1.08,
CCOC(=O)c1ccc(-c2ccc(/C=C(\C#N)C(=O)Nc3ccc(OCC)cc3)o2)cc1,-4.51,
CCOC(=O)c1sc(NC(=O)CSc2nc(C)cc(C(F)(F)F)n2)c(C#N)c1C,,28.2 µM (active)
COc1ccc(Cn2ccn(Cc3cccc(OC)c3)c(=O)c2=O)cc1,6.97,
Cc1ccc(C)c(N2CCN(S(=O)(=O)c3ccc4c(c3)C(C(C)C)C(=O)N4)CC2)c1 (stereo not given),8,
COc1ccc(C(=O)NC(C)CCc2ccccc2)c(OC)c1 (stereo not given),-15.7,
Cc1ccc(-n2c(=O)c3cccnc3n2CC(=O)Nc2ccccc2C(F)(F)F)cc1C,10.3,
O=C(Cn1nc(C(F)(F)F)c2c1CCCC2)Nc1ccc(Cl)cc1,4.81,
O=c1cc(O)c(-c2cccc(C(F)(F)F)c2)c(Cl)[nH]1,13.8,
Cc1ccc(NC(=O)C(=O)NCC(c2cccnc2)N2CCOCC2)cc1 (stereo not given),7.68,
Cc1ccc(Cl)cc1-n1ncc2c(N3CCC(C(N)=O)CC3)ncnc21,-9.07,
CCS(=O)(=O)c1ncc(N(Cc2ccc(F)cc2)Cc2ccco2)c(C(=O)Nc2cc(C)ccc2C)n1,-5.22,
O=C(c1csnn1)N1CCC[C@@]2(CCN(c3cccc(-c4ccccc4)c3)C2)C1,,44.7 µM (active)
COc1ccc(NC(=O)CSc2nc3ccccc3n2CC(=O)N2CCCCC2C)cc1 (stereo not given),-0.157,
CCn1cc(C(=O)NCC2COc3ccccc3O2)c2cc(OC)c(OC)cc2c1=O (stereo not given),-12.1,
COC(=O)c1cccc(N2C(=O)C3C4C=CC(CC4)C3C2=O)c1 (stereo not given),12.5,
O=C(NC1=CC(=O)c2ccccc2C1=O)c1ccccc1,,11.2 µM (active)
CCn1cc(C(=O)NCc2ccc(C)cc2)c(=O)c2cc(S(=O)(=O)N3CCc4ccccc4C3)ccc21,-10.3,
O=C1C=CC(=O)N1c1ccc(N2CCCCC2)cc1,,17.8 µM (active)

Structure (SMILES),"max response, negative = inhibition [%]",Potency
CC1=Nc2cc(C(=O)N3CCC(C)CC3)ccc2Sc2ccc(Cl)cc21,-2.31,
CC1(C)CCc2cc(S(=O)(=O)N3CCN(c4nc(-c5cccs5)nc5ccccc45)CC3)ccc2O1,-7.78,
CCOC(=O)C1(CCOC)CCN(Cc2ccc(C(=O)OC)cc2)CC1,15.5,
CCCCC/C=C\C/C=C\CCCCCCCCCC(N)=O,-2.13,
CC(=O)N1c2ccc(S(=O)(=O)N3CCCCCC3)cc2CC1C(=O)NCc1ccccc1C (stereo not given),5.71,
CCC1CN(S(=O)(=O)c2cc(-c3cc(C)no3)ccc2C)c2cc(C)ccc2O1 (stereo not given),10.7,
O=c1n(Cc2cccc(C(F)(F)F)c2)c2ccccc2c2nc(-c3ccccc3)nn12,-21.7,
COc1ccccc1-c1nnc(SCC(N)=O)o1,10.5,
FC(F)(F)C1CCCN(c2nsc3ccccc23)C1 (stereo not given),,20 µM (active)
Cc1nnc(Sc2nc3c(c(=O)[nH]c(=O)n3C)n2Cc2ccccc2)s1,-19.6,
Cc1ccn2c(Nc3ccc4c(c3)OCCO4)c(-c3ccc(C)s3)nc2c1,-0.614,
Oc1cc(O)c2c(c1)OC(c1ccc(O)c(O)c1)C(O)C2 (stereo not given),-19.6,35.5 µM (active)
CCCn1c2ccccc2c2cnn(CC(=O)N(CC)c3cc(C)ccc3C)c(=O)c21,3.02,
O=C(CSc1nccn1C1CCCC1)Nc1cc(C(F)(F)F)ccc1Cl,24.3,
COc1ccc(CCNC(=O)CCCCn2c(=O)c3ccccc3n(Cc3ccccc3)c2=O)cc1OC,-5.56,
Cc1ccc(S(=O)(=O)N2CCN(C(=O)N3CCOCC3)CC2)c(C)c1,-13.6,
O=C(C1CCCN(S(=O)(=O)c2cccc3nonc23)C1)N1CCN(c2ccccc2F)CC1 (stereo not given),-15.4,
CC1=NN(c2ccc(Cl)c(C(=O)O)c2)C(=O)/C1=C/c1ccc(-c2ccccc2[N+](=O)[O-])o1,,50.1 µM (active)
CCOc1ccc(NC(=O)C2CCN(S(=O)(=O)c3cc(-c4noc(C)n4)ccc3C)CC2)cc1,15.5,
C=CCOc1ccc(/C=N/NC(=O)C(C)Sc2ccccn2)cc1OCC (stereo not given),-3.04,
CC1OC(OCC2OC(Oc3c(-c4ccc(O)c(O)c4)oc4cc(O)cc(O)c4c3=O)C(O)C(O)C2O)[C@@H](O)C(O)C1O (stereo not given in full),-0.0788,
CC(C)CC(=O)NC(=S)Nc1cc(C(=O)O)ccc1Cl,-4.96,
Cc1ccnc(-n2sc3ccccc3c2=O)n1,,25.1 µM (active)

Structure (SMILES),"max response, negative = inhibition [%]",Potency
CCOc1ccc(NC(=O)CN(Cc2ccccc2)S(=O)(=O)c2ccc(Cl)cc2)cc1,3.79,
COc1ccc(CS(=O)/C(Cl)=C(/Cl)C(=O)Nc2ccc(OC)nc2)cc1 (stereo not given),,20 µM (active)
COc1ccc(NC(=O)CSc2nnc(-c3nnn(-c4ccc(F)cc4)c3C)o2)cc1,15.3,
O=c1[nH]c(SCc2cccc(F)c2)nc2ccccc12,-6.23,
Cc1ccc(Cl)cc1N1CCN(C(=O)c2cn(C)c3ccc(S(=O)(=O)N(C)C4CCCCC4)cc3c2=O)CC1,-5.35,
Cc1[nH][nH]c(=O)c1C(c1ccc(-c2ccc(Cl)cc2)o1)c1c(C)[nH][nH]c1=O,,79.4 µM (active)
CO[C@@]12[C@@H](COC(N)=O)C3=C(C(=O)C(C)=C(N)C3=O)N1C[C@@H]1N[C@@H]12,1.74,
CCOc1ccc(NC(=O)c2ncoc2-c2ccco2)cc1,3.68,
Cc1ccc(-c2nc3ccccn3c2Nc2c(C)cccc2C)o1,,79.4 µM (active)
COc1cccc(-c2nnc3n(CCc4ccccc4)c(=O)c4ccccc4n23)c1O,17.6,
NS(=O)(=O)c1ccc(NC(=O)CSc2nnc3c(n2)[nH]c2ccccc23)cc1,5.25,
CC(C)=CCN1CCC2(CCc3ccccc32)CC1,10,
Oc1ccccc1N1CCN(c2ncnc3sc(-c4ccccc4)cc23)CC1,,22.4 µM (active)
Nc1nc2nc(Cl)[nH]c2c(=O)[nH]1,-11.6,
CCc1c(C)sc(NC(=O)C2c3ccccc3Oc3ccccc32)c1C(=O)OC(C)C,-13.1,
CCCCOc1ccc(C(=O)N2CC(=O)Nc3ccc(Br)cc3C2c2ccc(F)cc2)cc1 (stereo not given),-9.94,
Cc1cccc(Nc2cc(C)nc(-n3nc(C)cc3C)n2)c1,8.15,
CCN(CC)CCNc1ncnc2c1cnn2-c1cc(Cl)ccc1C,11.7,
CCOc1ccc(-c2n[nH]c3c2C(c2ccccc2OC)N(c2ccc(Br)cc2)C3=O)cc1 (stereo not given),-27,
CCCCC(=O)Nc1c2c(nn1-c1ccc([N+](=O)[O-])cc1)CS(=O)(=O)C2,-18.5,

# Reference: PubChem BioAssay AID504847 (National Center for Advancing Translational Sciences (NCATS), 2011)
